From the supplement of paper PMC6555819

Assays:
Experiment in all cases: PBM binding z-score (relative to random genomic background probes); higher = stronger binding; sequences stand for … in GC…GCGATTGACAGCGTAGAATGAAGG
[1] = system: PPARg:RXRa DBDmut IVT, anti-RXR (DBD mutation: RXRa K156A/R161A, NR concentration 270 nM, RXRa partner concentration 90 nM)
How it was run: (§1)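 Binding z-scores take random background probes as their reference. They come from custom Agilent 4×180K protein-binding microarrays incubated 1 h with ligand-free nuclear receptor dimers, with antibodies against each partner (one per run) detecting binding. Scanned fluorescence was regression-normalized.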

[2] = system: PPARg:RXRa IVT, anti-PPARg (NR concentration 270 nM, RXRa partner concentration 90 nM)
How it was run: as §1

[3] = system: PPARg DBDmut:RXRa IVT, anti-PPARg (DBD mutation: PPARg1 K132A/R137A, NR concentration 270 nM, RXRa partner concentration 90 nM)
How it was run: as §1

[4] = system: PPARg DBDmut IVT, anti-PPARg (DBD mutation: PPARg1 K132A/R137A, NR concentration 270 nM)
How it was run: as §1

[5] = system: PPARg homodimer (NR concentration 180 nM)
How it was run: as §1

[6] = system: PXR:RXRa (NR concentration 270 nM, RXRa partner concentration 90 nM)
How it was run: as §1

[7] = system: PXR homodimer (NR concentration 270 nM)
How it was run: as §1

[8] = system: RARa:RXR (NR concentration 270 nM, RXRa partner concentration 90 nM)
How it was run: as §1

[9] = system: RARa homodimer (NR concentration 270 nM)
How it was run: as §1

[10] = system: RARb:RXRa (NR concentration 270 nM, RXRa partner concentration 90 nM)
How it was run: as §1

CCGACTGGGCCAAGGTCATTGATCAGTCAAAGCA was tested, and the PBM binding z-score [1] was 2.08, the PBM binding z-score [2] was 2.75 and the PBM binding z-score [3] was -1.14. For the same sequence, the PBM binding z-score [4] was -0.87, the PBM binding z-score [5] was 2.42 and the PBM binding z-score [6] was 3.48. It also gave a PBM binding z-score [7] of 0.921, a PBM binding z-score [8] of 3.76 and a PBM binding z-score [9] of 0.257. The PBM binding z-score [10] was 3.26.
With CGTCCAAGGTCAATACTAGGTCAGTGAAAGCATT the PBM binding z-score [1] was 3.77, the PBM binding z-score [2] was 5 and the PBM binding z-score [3] was 0.518. It also gave a PBM binding z-score [4] of 0.663, a PBM binding z-score [5] of 3.8 and a PBM binding z-score [6] of 4.37. The PBM binding z-score [7] was 1.76, the PBM binding z-score [8] was 5.42 and the PBM binding z-score [9] was 0.743. For the same sequence, the PBM binding z-score [10] was 5.22.
TCTAGTTGGTCAAGGGTCACACACTCGAAATGCG showed a PBM binding z-score [1] of 2.52, a PBM binding z-score [2] of 5.1 and a PBM binding z-score [3] of 1.64. The PBM binding z-score [4] was 0.978, the PBM binding z-score [5] was 4.73 and the PBM binding z-score [6] was 4.32. For the same sequence, the PBM binding z-score [7] was 0.895, the PBM binding z-score [8] was 5.98 and the PBM binding z-score [9] was 2.83. It also gave a PBM binding z-score [10] of 3.94.
Sequence CCTCACGGGTCACTCCAGGTTATAGCATCGGAGT has a PBM binding z-score [1] of 0.962, a PBM binding z-score [2] of 1.92 and a PBM binding z-score [3] of -0.553. The PBM binding z-score [4] was -0.76, the PBM binding z-score [5] was 1.7 and the PBM binding z-score [6] was 4.86. For the same sequence, the PBM binding z-score [7] was 0.245, the PBM binding z-score [8] was 3.93 and the PBM binding z-score [9] was 0.83. It also gave a PBM binding z-score [10] of 3.69.
Sequence TCATATAGGTAATACAAGTGAAAGTCGGCATCTA has a PBM binding z-score [1] of 4.19, a PBM binding z-score [2] of 2.25 and a PBM binding z-score [3] of 0.992. It also gave a PBM binding z-score [4] of 1.83, a PBM binding z-score [5] of 1.46 and a PBM binding z-score [6] of 0.916. For the same sequence, the PBM binding z-score [7] was 0.336, the PBM binding z-score [8] was 1.3 and the PBM binding z-score [9] was 1.79. It also gave a PBM binding z-score [10] of 0.7.
Sequence CCTGCTTGGTCATGGTCAGCTAATCTACAGTATG has a PBM binding z-score [1] of 0.417, a PBM binding z-score [2] of 0.0763 and a PBM binding z-score [3] of -1.17. For the same sequence, the PBM binding z-score [4] was -0.614, the PBM binding z-score [5] was 0.0024 and the PBM binding z-score [6] was -0.154. For the same sequence, the PBM binding z-score [7] was -0.228, the PBM binding z-score [8] was -0.106 and the PBM binding z-score [9] was -0.318. It also gave a PBM binding z-score [10] of 1.24.
For CCTACGGGGCCATTCAGAGGTCATTGATCATATG, the PBM binding z-score [1] was 0.224, the PBM binding z-score [2] was 1.43 and the PBM binding z-score [3] was -1.02. For the same sequence, the PBM binding z-score [4] was -0.577, the PBM binding z-score [5] was 4.06 and the PBM binding z-score [6] was 5.55. For the same sequence, the PBM binding z-score [7] was 4.64, the PBM binding z-score [8] was 5.76 and the PBM binding z-score [9] was 0.566. The PBM binding z-score [10] was 3.55.
AATACAGGGTCATCGTAGGCCAGCGTACGCACAG gave a PBM binding z-score [1] of 2.7, a PBM binding z-score [2] of 4.3 and a PBM binding z-score [3] of 1.13. It also gave a PBM binding z-score [4] of 2.04, a PBM binding z-score [5] of 1.67 and a PBM binding z-score [6] of 4.77. The PBM binding z-score [7] was 0.406, the PBM binding z-score [8] was 4.77 and the PBM binding z-score [9] was 0.478. For the same sequence, the PBM binding z-score [10] was 4.55.
In the case of ATCGAAAGGACGAGGTGAGTATAGAGAAAGGGAA, the PBM binding z-score [1] is reported as 0.186, the PBM binding z-score [2] is reported as 0.649 and the PBM binding z-score [3] is reported as 0.713. It also gave a PBM binding z-score [4] of 0.658, a PBM binding z-score [5] of 0.139 and a PBM binding z-score [6] of -0.25. For the same sequence, the PBM binding z-score [7] was 0.286, the PBM binding z-score [8] was 0.04 and the PBM binding z-score [9] was 0.504. For the same sequence, the PBM binding z-score [10] was 1.31.
For ATTTCTAGGTAACCAAGTTCAGTGAATGCCGAAC, the PBM binding z-score [1] was 5.61, the PBM binding z-score [2] was 4.97 and the PBM binding z-score [3] was 2.81. For the same sequence, the PBM binding z-score [4] was 3.03, the PBM binding z-score [5] was 1.16 and the PBM binding z-score [6] was 2.1. It also gave a PBM binding z-score [7] of 1.89, a PBM binding z-score [8] of 0.832 and a PBM binding z-score [9] of 1.02. The PBM binding z-score [10] was 1.49.
Sequence CCTACTGGGCAAAGGTCATTGATCAGTCAAAGCA has a PBM binding z-score [1] of 1.24, a PBM binding z-score [2] of 4.2 and a PBM binding z-score [3] of -0.384. For the same sequence, the PBM binding z-score [4] was -0.183, the PBM binding z-score [5] was 4.15 and the PBM binding z-score [6] was 5.26. It also gave a PBM binding z-score [7] of 1.18, a PBM binding z-score [8] of 6.18 and a PBM binding z-score [9] of 1.65. The PBM binding z-score [10] was 4.49.
With AATACAGTGTCACTAGGCCAGAGTAGGTACGAAT the PBM binding z-score [1] was 1.71, the PBM binding z-score [2] was 3.04 and the PBM binding z-score [3] was 0.806. For the same sequence, the PBM binding z-score [4] was 0.257, the PBM binding z-score [5] was 0.169 and the PBM binding z-score [6] was -0.342. For the same sequence, the PBM binding z-score [7] was -0.144, the PBM binding z-score [8] was -0.182 and the PBM binding z-score [9] was -0.0529. For the same sequence, the PBM binding z-score [10] was 1.06.
